The sample as a whole holds a higher share of hits than the screen did.
Pf apPOL block: Pf-apPOL DNA polymerase inhibition; Recombinant Pf-apPOL, molecular beacon fluorescence, 1.5 h; 210,000 tested, 0.25% active; AID 1794808; inhibition, % at 10 µM
mHTT-CaM PPI inh: disrupts binding of mutant huntingtin to calmodulin; P42858; AlphaScreen His-mHTT/GST-CaM binding, luminescence; inhibition, % at 15 µM; 190,000 tested, 3.6% active; AID 1671202;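 note: 0% = both proteins with DMSO and 100% = one protein alone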
* hit, by the source's call; i = inactive; nt = no result given. Cut-off read from the data, not from the text of the source: active = inhibition above about 50%; inactive = the rest.

SMILES	Pf apPOL block	mHTT-CaM PPI inh
O=C1OC(c2ccccc2F)=N/C1=C/c1cccc([N+](=O)[O-])c1	0	6
O=C(Cn1ccc2sccc2c1=O)Nc1ccc(F)cc1	-2	-4
CC(=O)NCC(=O)NC(C(=O)Nc1ccc2c(c1)OCO2)c1ccc(C)cc1 (centres undefined)	-4	5
Clc1cc2cccnc2c2ncccc12	nt	100*
O=C(Nc1cccc(-c2nc3ccccc3o2)c1)c1ccccc1I	-4	-4
Clc1ccc(OCCn2cnc3ccccc32)c(Cl)c1	-6	0
CN(C)c1cccc(C(=O)Nc2ccc3c(c2)CCC(=O)N3)c1	3	6
COc1cc(C(=O)O)c(C2Oc3ccccc3C3CC(c4ccccc4)=NN32)cc1OC (centres undefined)	-5	50*
O=C(Nc1nccn(-c2cccc(Cl)c2)c1=O)c1ccccn1	-3	-4
CCCNC(=O)c1nnn(-c2ccc(C)cc2)c1-c1cccnc1	0	-10
COc1ccc(OC)c(C2C=C(c3ccc(Cl)cc3)Nc3nnnn32)c1 (centres undefined)	0	17
COc1ccc(-c2nnc(NC(=O)c3ccc(OC)c(OC)c3)o2)cc1	-7	50*
Fc1ccc(NN=Cc2sccc2Oc2ccccc2)c(F)c1	3	nt
CC1(C)Oc2ccc(Cl)cc2C2CC(c3ccc(F)cc3)=NN21 (centres undefined)	-18	50
COc1cc([N+](=O)[O-])ccc1-c1ccc(/C=C2/C(=O)N(c3cccc(Cl)c3)N=C2C)o1	-7	0
COc1cc(NCc2cc(OC)c(O)c([N+](=O)[O-])c2)cc(OC)c1	3	65*
COc1ccc(CC(=O)N2CCCC2c2cc(C)on2)cc1OC (centres undefined)	-6	-1
Cc1cc(Cl)ccc1OCC(=O)Nc1ccc2oc(-c3ccncc3)nc2c1	3	-1
CCC(=O)NC(c1ccc(Cl)cc1)c1cc(Cl)c2cccnc2c1O (centres undefined)	7	41
O=C(c1ccc(-c2cccnc2)nc1)N1CCN(c2ccc(Cl)cc2)CC1	-5	0
Cc1ccc2nc(NC(=O)C3CC(=O)N(CCc4c[nH]c5ccc(C)cc45)C3)sc2c1 (centres undefined)	0	88*
O=C(NCc1ccc(N2CCCC2)cc1)c1ccc(N2CCNC(c3ccccc3)C2)nc1 (centres undefined)	0	79*
CC1(C)CC(=O)C2=C(C1)N(c1cccc(C(F)(F)F)c1)C(N)=C(C#N)C2c1ccsc1 (centres undefined)	-2	24
COc1ccc(S(=O)(=O)Nc2cc3sc(=O)oc3c3ccccc23)cc1	4	100*
O=c1cc(-c2ccccc2)[nH][nH]1	-6	100*
SMILES	Pf apPOL block	mHTT-CaM PPI inh
N#C/C(=C\c1ccc(-c2ccc3c(c2)C(=O)NC3=O)o1)c1nc2ncc(Br)cc2[nH]1	-5	73*
COCCNC(=O)c1cc2c(n1C)CCN(Cc1cccc(OC)c1)C2	-1	21
Cn1ncc(N2CCC(C(=O)N3CCSCC3)CC2)cc1=O	-1	-6
Cc1ccccc1C1=N/C(=C/c2ccc(N(C)C)cc2)C(=O)O1	-1	-2
COc1cccc(CNc2ccc3c(c2)ncn3-c2ccccc2)c1OC	-1	48
OC(COCc1ccccc1)Cn1cnc2ccccc21 (centres undefined)	3	-9
COc1cccc(C2N(c3ccc(Cl)c(Cl)c3)C(=O)C3CCCN32)c1OC (centres undefined)	-4	100*
COc1ccccc1-c1nc2ccc(C)cn2c1NC(=O)C(C)(C)CCl	9	3
COc1ccc(N2CC(c3nnc(NC(=O)Cc4cccs4)o3)CC2=O)cc1 (centres undefined)	-6	65*
CN(C)S(=O)(=O)c1ccc(C(=O)Nc2sc(-c3ccccc3)cc2C(N)=O)cc1	-2	-16
CC(C)NC(=O)c1nn2c(C(F)(F)F)cc(-c3ccco3)nc2c1Br	6	2
O=[N+]([O-])c1ccccc1C=Nc1ccc2nc(-c3ccccc3)[nH]c2c1	-10	32
Cc1ccnc(Nc2nc(-c3sc(N)nc3C)cs2)c1	-5	66*
O=C(Nc1ccc(F)cc1)C1CC(=O)N(c2ccccc2)C1 (centres undefined)	-10	-8
Cc1ccc(-n2[nH]c(=O)c(C=c3c(C)c(C#N)c4nc5ccccc5n4c3=O)c2O)cc1Cl	3	51*
O=[N+]([O-])c1ccc(-c2nc(C=Nc3ccccc3)c(O)o2)cc1	0	14
COc1ccc(N2C(=O)C(O)=CC2(OC)c2ccccc2)cc1 (centres undefined)	24	67*
Cc1cc2c(c(=O)[nH]1)C(=O)O/C2=C\c1cccs1	-3	12
Cc1ccc2nc(NC(=O)c3cc([N+](=O)[O-])ccc3Cl)sc2c1	-3	-2
O=C(Nc1c2c(nn1-c1ccc([N+](=O)[O-])cc1)CSC2)c1ccc(Cl)c([N+](=O)[O-])c1	-5	56*
CCN1c2cc(C)ccc2-n2cccc2C12CCN(C(=O)NCCc1ccccc1)CC2	-2	94*
Cc1cccn2cc(C(=O)N3CCC(N4CCCCC4)CC3)nc12	-2	6
Cc1cc(N2CCC(NC(=O)Nc3ccc(Cl)cc3)C2=O)ccc1F (centres undefined)	0	-9
CCc1sc(/C=N\NC(N)=O)cc1Br	nt	i
Cc1ccc(C2C(C#N)=C(N)Oc3n[nH]c(-c4ccccc4)c32)s1 (centres undefined)	-3	13
SMILES	Pf apPOL block	mHTT-CaM PPI inh
CCOc1cc(C2C3=C(CCCC3=O)NC3=C2C(=O)CCC3)ccc1OCc1cccc(F)c1	-30	75*
CC1Oc2ccccc2C=C1C=C1SC(=S)NC1=O (centres undefined)	-13	59*
COc1ccc(-c2ccc(N3C(c4ccsc4)=Cc4ccc(F)cc4C3c3c[nH]c4ccccc34)cc2)cc1 (centres undefined)	-4	82*
COc1cc(/C=C2\SC(=Nc3cccc(C)c3)NC2=O)cc(I)c1O	-4	48
Cc1ccc(C(=O)Nc2c3c(nn2-c2ccc(C)cc2C)CSC3)cc1	-8	32
CC1(C)Cc2c(c(-c3ccoc3)nc3oc(C(=O)c4ccccc4)c(N)c23)CO1	5	34
Cc1cccc(OCc2nc(-c3ccc(-c4csc(C)n4)cc3)no2)c1	3	-6
COc1ccccc1NC(=O)c1nn(C)cc1Br	61*	-3
Cc1ccc2cc(CCC(=O)N3CCCCC3)c(=O)[nH]c2c1	-2	0
CC(NC(=O)CCS(=O)(=O)Cc1ccccc1F)c1ccccc1 (centres undefined)	-16	-1
COc1ccc(CC(=O)Nc2ccc3c(c2)CN(C2CC2)C(=O)C(C)O3)cc1 (centres undefined)	-4	10
Cc1ccc(C(=O)NCc2ccc(Cl)cc2)c(Cl)c1	-5	0
NS(=O)(=O)c1ccc2c(c1)C1C=CCC1C(C1CC=CCC1)N2 (centres undefined)	-3	95*
COc1cccc(CN2CCN(c3ncnc4c3CCC4)CC2)c1OC	-2	5
COc1ccc(NC(=O)c2ccc(-c3ccc([N+](=O)[O-])cc3OC)o2)cc1Cl	-7	42
O=C(NCc1ccco1)C1CCN(Cc2cc3ccccc3n2Cc2ccccc2)CC1	3	73*
COc1ccc(OC)c(NC(=O)c2c(NCc3cccc(OC)c3OC)sc3c2CCC3)c1	-13	59*
COc1cc(OC)c2ccc(=O)oc2c1C(CCN1CCCC1)c1ccc2c(c1)OCO2 (centres undefined)	-9	17
Cc1ccccc1CN1CCCN(c2ncccc2-c2nc(C(C)C)no2)CC1	-2	-66
CCS(=O)(=O)N1CCN(c2nc(C)nc(C)c2Cc2ccc(Cl)cc2)CC1	1	53*
CC1CCCN(S(=O)(=O)c2ccc(Cl)cc2)C1 (centres undefined)	-4	-14

Compound activity: PubChem, University of Kansas High Throughput Screening Laboratory
